Reference: PubChem BioAssay (NCATS)
Inconclusive results are not listed. Entries that show only a call come without a potency. Calls of active or inactive are those of the source. Calls come from the whole dose curve; as a rule, active = well fitted inhibition curve with a large enough effect; inconclusive = small, poorly fitted or top-dose-only effect; inactive = no such curve, though single readings can be large or run the other way.

assay: qHTS to identify inhibitors of the type 1 interferon - major histocompatibility complex class I in skeletal muscle: primary screen against the NCATS Mechanism Interrogation Plate v5.0 (MIPE) Libary (AID 1347411); settings: iHSKM cells + IFN-b, HiBiT-tagged MHC-I luminescence, 24 h; series mostly up to 45.8 µM; note: nearly all actives have a fitted effect of over 65% in size
How it was run: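 Immortalized human C25cl48 myoblasts with HiBit knocked into endogenous HLA-B*08:01 were stimulated with 4.0 ng/ml IFN-beta and exposed to compounds (11-point 1:3 titration, top 46 uM final) for 24 hrs at 37 C; HiBiT lytic luminescence measured.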
Potency is the fitted concentration of half-maximal effect.

Compound | Potency
CS(=O)(=O)N1CCC(NC(=O)c2[nH]ncc2NC(=O)c2c(Cl)cccc2Cl)CC1 | 1.47 µM (active)
Cc1cccc(Oc2cnc(=O)[nH]c2)c1 | inactive
CS(=O)(=O)c1ccc(-c2nnc(/C=C/c3nnc(-c4ccc(C#N)cc4)o3)n2-c2ccccc2Cl)nc1 | inactive
Cc1ccc(-c2ccc3c(ccc4sc5c(c43)NC[C@@H](C)NC5=O)n2)cn1 | 18.6 µM (active)
CC(C)c1cc(CNc2nc(Nc3cc(C4CC4)[nH]n3)cc(N3CCN(C)CC3)n2)on1 | 0.523 µM (active)
CC[C@H](NC(=O)[C@H](CS(=O)(=O)CC1CC1)N[C@@H](c1ccc(F)cc1)C(F)(F)F)C(=O)C(=O)NC1CC1 | inactive
CCN1CCN(Cc2ccc(Nc3ncc(F)c(-c4cc(F)c5nc(C)n(C(C)C)c5c4)n3)nc2)CC1 | 10.4 µM (active)
CCN1CCN(Cc2ccc(NC(=O)c3ccc(C)c(NC(=O)c4cncc(-c5cccs5)c4)c3)cc2C(F)(F)F)CC1 | 2.94 µM (active)
COCCOc1cnc2ccn([C@H](C)c3nnc4c(F)cc(-c5cnn(C)c5)cn34)c(=O)c2c1 | inactive
O=C(NCc1cccc(O)c1)Nc1nc(-c2ccncc2)cs1 | 18.6 µM (active)
CNC(=O)c1cc(Oc2ccc3nc(N[C@@H]4CCCC[C@H]4O)sc3c2)ccn1 | inactive
CC(C)[C@@H](CS(=O)(=O)C(C)C)N1C(=O)[C@@](C)(CC(=O)O)C[C@H](c2cccc(Cl)c2)[C@H]1c1ccc(Cl)cc1 | inactive
Cc1nc([C@](C)(O)CO)sc1-c1cnc(N)c(O[C@H](C)c2cc(F)ccc2-n2nccn2)c1 | inactive
C[C@H]1[C@H](O)O[C@@H]2O[C@@]3(C)CC[C@H]4[C@H](C)CC[C@@H]1[C@@]24OO3 | inactive
FC(F)(F)c1ccc(Nc2nc(-c3c(C(F)(F)F)nc4ccccn34)cs2)cc1 | 4.66 µM (active)
O=C(NOCC(O)CO)c1ccc(F)c(F)c1Nc1ccc(I)cc1F (stereo not drawn) | inactive
Cc1ccc(NC(=O)c2ccc(CN3CC[C@H](N(C)C)C3)c(C(F)(F)F)c2)cc1Nc1nccc(-c2cncnc2)n1 | 16.1 µM (active)
Cc1ccc([N+](=O)[O-])cc1S(=O)(=O)N(C)/N=C/c1cnc2ccc(Br)cn12 | 0.104 µM (active)
COc1ccc(C(=O)C2CCN(CC(=O)N(Cc3nc4c(c(=O)[nH]3)COCC4)CC3CC3)CC2)cc1 | inactive
CCCCNc1ncc2c(-c3ccc(CN4CCN(C)CC4)cc3)cn(C3CCC(O)CC3)c2n1 (stereo not drawn) | 9.3 µM (active)
Cc1c(F)cc(C(=O)NC2CC2)cc1-c1c(F)cn2c(C(C)(C)C)nnc2c1F | inactive
CCNC(=O)Nc1ncc(-c2cc(-c3c(C)cc(OC)cc3C)nc(-c3cnccn3)n2)s1 | inactive
CN[C@@H]1[C@H](O[C@H]2[C@H](O[C@@H]3[C@@H](O)[C@H](O)[C@@H](N=C(N)N)[C@H](O)[C@H]3N=C(N)N)O[C@@H](C)[C@]2(O)C=O)O[C@@H](CO)[C@H](O)[C@H]1O | inactive
CN1CCN(c2ccc(C(=O)Nc3n[nH]c4ccc(Cc5cc(F)cc(F)c5)cc34)c(NC3CCOCC3)c2)CC1 | 16.5 µM (active)
Cc1ccc(S(=O)(=O)Cc2nc(-c3ccc(C(=O)NCc4cccnc4)cc3)oc2C)cc1 | inactive
Cc1cc(O)c(-c2ccc([C@@H](C)CN(C)C)cc2)c2c1[nH]c(=O)c1sccc12 | 0.104 µM (active)
O=C(O)c1ccc(CN2CCC(CN[C@@H]3C[C@H]3c3ccccc3)CC2)cc1 | inactive
NC[C@@](O)(c1ccc(Cl)cc1)c1ccc(-c2cn[nH]c2)cc1 | 7.39 µM (active)
